What is called AC50 is the concentration at which the activity in the assay is half-maximal. As usually defined, the IC50 is the point on the concentration scale where inhibition reaches its midpoint. By viability is commonly meant a read-out of living cells in per cent, often relative to untreated cells.

Where “and” joins values, the source holds several entries; their conditions need not be identical. Equal values may be shown once. Records with an inconclusive call do not appear. Calls of active or inactive are those of the source. Unless noted, cut-off not given; nearly all actives show AC50 up to about 26 µM.

The source of these data is PubChem BioAssay.

The nature of test [1]: viability loss in pontine glioma line – cell-based, SU-DIPG-XVII, MIPE5.0, CellTiter-Glo, qHTS, dose response (AID 1347060).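 On AC50: cells exposed to compound for 48 hours before viability readout.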 The following applies: CellTiter-Glo ATP luminescence. In general terms: ATP-based viability assays read luminescence as a measure of living cells.
Test [2] is described as follows: viability loss in pontine glioma line – cell-based, SU-DIPG-XIII, MIPE4.0, CellTiter-Glo, qHTS, dose response (AID 1347061; cut-off not given, nearly all actives have AC50 up to about 37 µM;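 further: cells exposed to compound for 48 hours before readout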). To be noted: CellTiter-Glo ATP luminescence.
A short description of test [3]: viability loss in pontine glioma line – cell-based, JHH-DIPG-1, MIPE4.0, CellTiter-Glo, qHTS, dose response (AID 1347062; cut-off not given, nearly all actives have AC50 up to about 27 µM;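 on AC50: cells exposed to compound for two days before readout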). The following applies: JHH-DIPG-1 viability, CellTiter-Glo ATP luminescence.
Test [4] in a line: viability loss in pontine glioma line – cell-based, SU-DIPG-IV, MIPE4.0, CellTiter-Glo, qHTS, dose response (AID 1347063; cut-off not given, nearly all actives have AC50 up to about 30 µM;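 further: compound exposure lasted 48 hours before the viability readout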). The following applies: CellTiter-Glo ATP luminescence.
Test [5] can be described thus: viability loss in pontine glioma line – cell-based, SU-DIPG-XIII, MIPE5.0, CellTiter-Glo, qHTS, dose response (AID 1347064; cut-off not given, nearly all actives have AC50 up to about 23 µM;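 on AC50: cells exposed to compound for 48 hours before the viability read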). The following applies: CellTiter-Glo ATP luminescence.
The nature of test [6]: viability loss in pontine glioma line – cell-based, SU-DIPG-XXV, MIPE5.0, CellTiter-Glo, qHTS, dose response (AID 1347065).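 Further: cells exposed to compound for 48 hours before ATP readout.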 The following applies: CellTiter-Glo ATP luminescence.
A short description of test [7]: growth inhibition of DIPG cells – cell-based, MIPE4.0 library, CellTiter-Glo luminescence, qHTS (AID 1347066; cut-off not given, nearly all actives have AC50 up to about 30 µM;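 further: cells exposed to compound for 48 hours before readout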). The following applies: SU-DIPG-VI viability, CellTiter-Glo ATP luminescence.
Test [8] can be described thus: JHH-DIPG-1 glioma cell viability, MIPE5.0 library, CellTiter-Glo luminescence, qHTS (AID 1347067).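 Further: cells exposed to compound for 48 hours before readout.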 The following applies: JHH-DIPG-1 glioma viability, CellTiter-Glo ATP luminescence.
Test [9] is described as follows: growth inhibition of DIPG cells – cell-based, MIPE5.0 library, qHTS (AID 1347068; cut-off not given, nearly all actives have IC50 up to about 30 µM;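 on IC50: cells exposed to compound for 48 hours before viability readout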). To be noted: SU-DIPG-XXV viability.
The nature of test [10]: viability loss with induced miR-34 in A549 – imaging, A549 dox-inducible miR-34, nuclei and caspase counts, primary screen (AID 1347080;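 active means compounds whose cell count with miR-34 switched on is under 0.7 times the count with it off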). The following applies: A549 miR-34 inducible, Hoechst nuclei count, 48 h.
Test [11] can be described thus: MELAS cybrid and Rieske KO viability enhancers – cell-based, MELAS cybrids, Rieske KO mouse fibroblasts, CellTiter-Glo, primary screen (AID 1508586;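 active means mean z-score across replicates of 1.96 or higher in either the MELAS or the Rieske mutant cell line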;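 further: z relative to plate mean and SD of compound and empty wells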). The following applies: low glucose.
Test [12] can be described thus: compounds altering HSF1 focus formation in cells – imaging, Selleck Cancer Library (AID 1347162; in the data active means plate-normalised HSF1 focus index below about 0.46). The following applies: human cells, HSF1 nuclear foci imaging, at 10 µM; SSMD: measured here: HSF1 foci SSMD mean; cell count: measured here: cell number; plate-normalised HSF1 focus index: stronger effect = lower value.
The nature of test [13]: drug combination growth inhibition, ovarian cancer – cell-based, oncology-focused library, rucaparib conditional, profiling panel (AID 1508598;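 active means normalized viability below 100% at a tested concentration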). The following applies: patient-derived ovarian cancer cells, CellTiter-Glo viability, 144 h, stronger effect = lower value.
Where [14] appears, read: stronger effect = lower value, cell number ratio, induced over uninduced.
The mark [15] stands for this setting: measured here: relative caspase fold change +Dox/-Dox.
The mark [16] stands for this setting: measured here: total cells with miR-34 induction, stronger effect = lower value.
Where [17] appears, read: measured here: total cells without miR-34 induction.
The mark [18] stands for this setting: MELAS cybrid survival, CellTiter-Glo 48 h, stronger effect = higher value.
[19] abbreviates: Rieske KO mouse fibroblast survival, CellTiter-Glo 72 h.

Consider `NC(=O)c1ccc(N(C(N)=O)c2c(F)cccc2F)nc1-c1ccc(F)cc1F`, for which the result in test [1], in [2], in test [3], in [4], in [5] and in [6] was inactive. Besides, the call in [7], in test [8] and in test [9] was inactive. Also, the fold change is 0.9 (inactive) in test [10] (setting [14]) and 0.736 in test [10] (setting [15]). Moreover, the cell count in test [10] (setting [16]) worked out at 9290; in [10] (setting [17]) it was 10300. The results for the z-score in test [11] (setting [18]) and in test [11] (setting [19]) were -0.391 (inactive) and -0.467, respectively.

Turning to `Cc1ccc(O)c(C(CCN(C(C)C)C(C)C)c2ccccc2)c1` (centres undefined), the result in test [1], in [2], in [3], in test [4], in test [5] and in test [6] was inactive. The molecule was called inactive in [7], in [8] and in test [9]. Besides, the fold change is 0.945 (inactive) and 0.96 (inactive) and 0.87 (inactive) in test [10] (setting [14]); 1.69 and 0.719 and 5.48 in test [10] (setting [15]). In addition, the cell count in [10] (setting [16]) is 8130 and 7320 and 11700; in test [10] (setting [17]) it was 8600 and 7630 and 13400. Further, the z-score is -0.247 (inactive) in test [11] (setting [18]) and -0.0904 in test [11] (setting [19]).

Consider `Clc1ccc(C(c2ccc(Cl)cc2)n2cc[n+](CC(OCc3ccc(Cl)cc3Cl)c3ccc(Cl)cc3Cl)c2)cc1` (centres undefined), for which the concentration at half-maximal activity (AC50) in test [1] is 2950 nM (active); in [2], 23500 nM (active); in test [3] it was 16600 nM (active); in test [4] it was 9350 nM (active); in test [5], 2630 nM (active); in test [6], 2350 nM (active). The AC50 was 13200 nM (active) in test [7] and 2630 nM (active) in test [8]. Besides, the IC50 in test [9] was 3720 nM (active).

`CN1c2cc(O)c(N=NC(N)=O)cc2CC1S(=O)(=O)O` (centres undefined): the outcome in test [1], in test [2], in test [3], in test [4], in test [5] and in test [6] was inactive. The molecule was called inactive in [7], in test [8] and in [9]. The fold change is 0.929 (inactive) in test [10] (setting [14]) and 0.61 in test [10] (setting [15]). The values for the cell count in test [10] (setting [16]) and in test [10] (setting [17]) were 9600 and 10300, respectively. Further, the z-score is -0.39 (inactive) in [11] (setting [18]) and 0.79 in [11] (setting [19]).

In the case of `CCNC(=O)c1noc(-c2cc(C(C)C)c(O)cc2O)c1-c1ccc(CN2CCOCC2)cc1`, the AC50 in test [1] is 16.6 nM (active); in [2] it was 105 nM (active); in test [3], 74.3 nM (active); in test [4], 52.6 nM (active); in [5] it was 33.2 nM (active); in test [6] it was 11.8 nM (active). Also, the figures for the concentration at half-maximal activity (AC50) in test [7] and in [8] were 4690 nM (active) and 20.9 nM (active), respectively. Moreover, the outcome in [9] was inactive. For the same molecule, the fold change in [10] (setting [14]) is 1.03 (inactive); in [10] (setting [15]), 0.796. In addition, the cell count in test [10] (setting [16]) was 1340; in test [10] (setting [17]), 1290; in [12], 7410. The same molecule had an SSMD in test [12] of 2.25. In test [12], the plate-normalised HSF1 focus index was 1.08 (inactive). The z-score is 2.88 (active) in test [11] (setting [18]) and 0.0253 in test [11] (setting [19]). In addition, the viability in test [13] (at 0.000305 µM, OCI-C5x cells, with rucaparib 10 µM, 100% = cells with rucaparib alone) was 136% (inactive); in [13] (at 0.000305 µM, OCI-C5x cells, without rucaparib), 129% (inactive); in test [13] (at 0.000305 µM, OCI-P5x cells, with rucaparib 20 µM, 100% = cells with rucaparib alone) it was 98% (active); in test [13] (at 0.000305 µM, OCI-P5x cells, without rucaparib) it was 112% (inactive); in [13] (at 0.00122 µM, OCI-C5x cells, with rucaparib 10 µM, 100% = cells with rucaparib alone) it was 131% (inactive); in [13] (at 0.00122 µM, OCI-C5x cells, without rucaparib), 137% (inactive). Also, the viability in test [13] (at 0.00122 µM, OCI-P5x cells, with rucaparib 20 µM, 100% = cells with rucaparib alone) is 69.1% (active); in test [13] (at 0.00122 µM, OCI-P5x cells, without rucaparib) it was 97.9% (active); in [13] (at 0.00488 µM, OCI-C5x cells, with rucaparib 10 µM, 100% = cells with rucaparib alone), 29.2% (active); in [13] (at 0.00488 µM, OCI-C5x cells, without rucaparib), 12.3% (active); in test [13] (at 0.00488 µM, OCI-P5x cells, with rucaparib 20 µM, 100% = cells with rucaparib alone), 13.9% (active); in test [13] (at 0.00488 µM, OCI-P5x cells, without rucaparib) it was 5.95% (active).
